According to PubChem BioAssay AID1362 (SRMLSC, 2008):
Screen size: about 190,000 compounds; about 4,000 (2.1%) were called active. Cut-off read from the data, not from the text of the source: active = inhibition above about 58%; inactive = the rest, inconclusive results apart; tested in S. cerevisiae. Many of the other results were omitted from the sample, so actives are more common in it than they were.

Experiment: growth inhibition of WT strain, primary screen, mitochondrial fusion inhibitor project, WT and mutant strains, chemical genetic (AID 1362)
Details: mitochondrial fusion phenotypic screen, at 10 µM
[1] = WT strain, growth inhibition, stronger effect = higher value

Row | SMILES | inhibition [1] | inhibition (mutant strain inhibition)
1 | NS(=O)(=O)c1ccc(CCNC(=S)Nc2ccc(S(N)(=O)=O)cc2)cc1 | -5.98% (inactive) | -14.5%
2 | CC1(C)C=C2[C@H]3CC[C@@H]4[C@@]5(C)CCC(=O)C(C)(C)[C@@H]5CC[C@@]4(C)[C@]3(C)CC[C@@]2(C(=O)O)CC1 | 59.1% (active) | -18.6%
3 | CCC1(C)Cc2c(sc3[nH]c(=S)n(Cc4ccccc4)c(=O)c23)CO1 (stereo not drawn) | 71% (active) | -13.6%
4 | CC(C)C(c1nnnn1C(C)(C)C)N1CCN(Cc2cccnc2)CC1 (stereo not drawn) | -10.2% (inactive) | 0.92%
5 | CC(=O)Nc1nc2ccccc2n1Cc1ccc(C)cc1 | 15.3% (inactive) | 15.5%
6 | Cc1ccsc1C(=O)N/N=C/c1ccc([N+](=O)[O-])cc1 | -11.5% (inactive) | -7.32%
7 | CC1CC(C)(C)NC(=S)N1CCC(=O)N1CCN(Cc2ccccc2)CC1 (stereo not drawn) | -6.52% (inactive) | -4.03%
8 | CCOC(=O)c1c(C)[nH]c2c1-c1ccccc1C(=O)C2=O | 46.9% (inactive) | 15%
9 | O=C(Nc1cccc(F)c1)N1C2CCC1CC(O)(c1cccnc1)C2 (stereo not drawn) | -6.02% (inactive) | -8.29%
10 | O=c1cc(N2CCCCC2)c(-c2ccccc2)nn1Cc1cccc(F)c1 | 87.9% (active) | 46.3%
11 | O=C(COc1ccc(-c2ccccc2)cc1)NN=C1CCCC1 | 2.21% (inactive) | -3.38%
12 | CN(C)C(=O)c1nc2ccc(Cl)cn2c1CN1CCN(c2ncccn2)CC1 | -14.1% (inactive) | -9.73%
13 | Cc1ccc(NC(=S)N(CCCN2CCC(C)CC2)Cc2ccco2)cc1 | 2.89% (inactive) | 13.6%
14 | O=[N+]([O-])c1ccc(Oc2ccc(F)cc2Br)c2ccncc12 | 68.7% (active) | 58.1%
15 | CS(=O)(=O)N(CC(O)Cn1c2ccccc2c2ccccc21)c1cccc2ccccc12 (stereo not drawn) | 31.9% (inactive) | 7.33%
16 | Cc1ccc(C2CC(c3cccc(NS(C)(=O)=O)c3)=NN2S(C)(=O)=O)cc1 (stereo not drawn) | 4.24% (inactive) | 6.73%
17 | Cc1ccc(SCCC(=O)Nc2cc(C)on2)cc1 | 10.3% (inactive) | -8.98%
18 | C=CCn1c(CCc2ccc(OC(C)C)cc2)n[nH]c1=S | -7.58% (inactive) | -5.68%
19 | COc1ccc(OC)c(C(=O)c2coc3ccc(OC)cc23)c1 | 80.9% (active) | 15.4%
20 | O=[N+]([O-])c1ccc2c(c1)C(N1CCOCC1)/C(=C/C1(O)CCCCC1)O2 (stereo not drawn) | -4.01% (inactive) | 0.41%
21 | COc1ccc(NC(=O)COC(=O)CNC(=O)C2CCCCC2)cc1 | -11.9% (inactive) | 12.1%

Row | SMILES | inhibition [1] | inhibition (mutant strain inhibition)
22 | CNC(=S)N/N=C/c1cn(Cc2ccc(C)cc2)c2ccccc12 | 74.4% (active) | 61.2%
23 | COC(=O)C1=C(C)N(c2ccc(C)cc2)/C(=C/c2ccc(O)cc2)C1=O | 5.84% (inactive) | 0.5%
24 | Cn1ccc(=NC=C(C#N)C#N)c2ccccc21 | -8.61% (inactive) | 4.44%
25 | O=C(c1cccnc1)N(c1cc2sc(=O)oc2c2ccccc12)S(=O)(=O)c1ccccc1 | 69% (active) | 25.4%
26 | COC(=O)c1c(C)[nH]c(C)c1-c1ccc([N+](=O)[O-])cc1 | 53% (inactive) | 55.8%
27 | c1ccc2c(NCC3CCCO3)nc(-c3ccncc3)nc2c1 (stereo not drawn) | -20% (inactive) | -11%
28 | COc1cc(/C=C/C(=O)OCC(=O)Nc2cccc(Oc3ccccc3)c2)ccc1O | 68.3% (active) | 29%
29 | COc1cccc(N(CC(=O)Nc2cccc(N(C)S(C)(=O)=O)c2)S(C)(=O)=O)c1 | -5.64% (inactive) | 2.31%
30 | Cc1noc(COc2ccccc2OCC(O)CNC(C)(C)C)n1 (stereo not drawn) | -1.99% (inactive) | -4.87%
31 | Cc1ccc(C)c(-n2ccnc2SCC(N)=O)c1 | 5.62% (inactive) | 13.6%
32 | COc1ccc(-c2nnc(SCC(=O)c3cccs3)o2)c(OC)c1 | 63.6% (active) | -1.8%
33 | Cc1ccc(C2CCN(C(=S)Nc3cccc(Cl)c3)C2)cc1 (stereo not drawn) | 74.3% (active) | 55%
34 | COC(=O)C1C(=O)NCC1c1ccc(C)cc1 (stereo not drawn) | 19.4% (inactive) | 13.7%
35 | CN1CCN(CCNC(=O)Nc2ccc([N+](=O)[O-])cc2)CC1 | 22.2% (inactive) | 0.87%
36 | C/C(=N\NC(=O)c1cccc(N2CCCC2=O)c1)c1ccc(N)cc1 | -2.44% (inactive) | -3.4%
37 | COc1ccc(C(=O)CSc2nnc(-c3ccco3)o2)cc1 | -6.52% (inactive) | -35.3%
38 | CCC(C)(C)NC(=O)/C=C/c1cc(OC)c(OC)c(S(=O)(=O)N2CCc3ccccc32)c1 | 7.15% (inactive) | 8.01%
39 | C=CCn1c(N)c(S(=O)(=O)c2cccs2)c2nc3ccccc3nc21 | -1.23% (inactive) | 0.9%
40 | Cc1nnc(SCc2cccc(Cl)c2)n(N)c1=O | -3.17% (inactive) | -5.61%
41 | O=C1c2ccccc2NC(c2ccccc2O)N1NS(=O)(=O)c1ccccc1 (stereo not drawn) | -6.26% (inactive) | -11.6%
42 | O=C(Oc1cccc(O)c1)C1CCCCC1 | -7.96% (inactive) | 7.95%

Row | SMILES | inhibition [1] | inhibition (mutant strain inhibition)
43 | O=C(CSc1nnc(Nc2ccccc2)s1)Nc1cccnc1Cl | -3.41% (inactive) | -15.4%
44 | Cc1ccc(S(=O)(=O)/N=C(/Nc2ccc3[nH]c(=O)[nH]c3c2)c2ccccc2)cc1 | -20.3% (inactive) | 0.61%
45 | N/C(=N\OC(=O)CCCC(=O)O)c1ncc(C(F)(F)F)cc1Cl | 9.89% (inactive) | 9.98%
46 | CC(C)c1ccc(OCC(O)Cn2cnc3ccccc32)cc1 (stereo not drawn) | 95.7% (active) | 0.12%
47 | Cc1ccccc1NC(=O)NNC(=O)OC(C)(C)C | -2.03% (inactive) | -7.53%
48 | CC(=O)Nc1cccc(-c2nc3ccccc3s2)c1C | -0.41% (inactive) | -5.28%
49 | COc1ccc(C2CC(c3cccs3)=NN2C(=O)CSc2nncs2)cc1OC (stereo not drawn) | -1.36% (inactive) | -8.65%
50 | COc1ccc(/C=C/C(=O)N2CCCC2)cc1OC | -13.6% (inactive) | -0.71%
51 | Cc1nn(-c2ccccc2)c(Cl)c1/C=C/C(=O)c1ccc(O)cc1 | -8.06% (inactive) | 3.09%
52 | CC(C)NC(=S)NN=C1CCCCCCCCCCC1 | 69.5% (active) | 53.1%
53 | Cc1[nH]c2ccccc2c1/C=C(/C#N)C(=O)NC(C)C | -14% (inactive) | -5.17%
54 | CN(C)C=NC(=O)c1cccn1-c1ncc(C(F)(F)F)cc1Cl | 17.4% (inactive) | -2.64%
55 | O=C(NCCOc1ccccc1)c1ccccc1 | 3.33% (inactive) | 5.23%
56 | O=C1NC(Nc2nc3ccccc3s2)(C(F)(F)F)C(=O)N1C1CCCCC1 (stereo not drawn) | 68.5% (active) | 15.8%
57 | O=C(Nc1ccccc1Cl)c1ccc2nsnc2c1 | -2.83% (inactive) | -10.8%
58 | O=C(COc1ccc(Cl)cc1)N1CCN(S(=O)(=O)c2ccc(Cl)cc2)CC1 | -16.2% (inactive) | -6.77%
59 | Cc1cc(=O)oc(C)c1C(=O)Nc1cnc2ccccc2c1 | 98.9% (active) | 96.3%
60 | c1ccc(C2c3[nH]c4ccccc4c3CCN2Cc2cccn2-c2cccnc2)nc1 (stereo not drawn) | -2.92% (inactive) | -2.59%
61 | CS(=O)(=O)N(CC(=O)N1CCN(Cc2ccc3c(c2)OCO3)CC1)c1ccc2c(c1)OCO2 | -12% (inactive) | -4.62%
62 | CC(C)CN1CCNC(=O)C1CC(=O)N(C)CC1CCOCC1 (stereo not drawn) | -4.62% (inactive) | -8.09%
63 | CC(=O)c1ccc(NC(=O)C(C)NCc2ccc(Cl)cc2)cc1 (stereo not drawn) | 26.3% (inactive) | -21.6%

Row | SMILES | inhibition [1] | inhibition (mutant strain inhibition)
64 | Cc1cc(C)c2[nH]c(=O)c(CN(Cc3ccccc3)C(=S)NCCCN(C)C)cc2c1 | -2.4% (inactive) | 16.4%
65 | O=C(Nc1nnc(C2COc3ccccc3O2)o1)c1ccc(F)cc1 (stereo not drawn) | 62.7% (active) | 52.9%
66 | COC(=O)CCNC(=O)c1ccc2[nH]c(C)c(C)c2c1 | 3.23% (inactive) | -1.22%
67 | Cc1nn(-c2ccccc2)c(Cl)c1C(=O)Nc1ccccc1 | 24.7% (inactive) | -5.62%
68 | Cc1ccc(NC(=O)CC2S/C(=N/N=C3\CCCc4ccccc43)NC2=O)cc1 (stereo not drawn) | 83.8% (active) | 33.5%
69 | Cc1ccc(-c2csc(NNC(=O)c3ccccc3)n2)cc1 | 9.24% (inactive) | 14%
70 | Cc1nc(C)c(C(=O)N(c2ccc(C)c(C)c2)C(C(=O)NCc2ccco2)c2ccccc2)s1 (stereo not drawn) | 16.8% (inactive) | 9.51%
71 | C=CCNC(=O)COC(=O)CNC(=O)c1cc(Cl)cc([N+](=O)[O-])c1 | -6.93% (inactive) | 10.8%
72 | CC(C)c1ccc(N2CCN(C(=O)c3ccccc3NC(=O)/C=C(\C(=O)O)c3ccccc3)CC2)cc1 | 71% (active) | 37.8%
73 | CC1CCN(C(=S)c2cccc([N+](=O)[O-])c2)CC1 | 7.85% (inactive) | 23%
74 | CCOCCCNC(=O)C(NC(=O)Cc1c[nH]c2ccccc12)c1ccc(OC)cc1 (stereo not drawn) | -1.73% (inactive) | 8.23%
75 | Cc1ccc(SCCC(=O)OCC(=O)Nc2ncc(Cl)cc2Cl)cc1 | 2.29% (inactive) | 2.8%
76 | COc1ccccc1NC(=O)C1=C(C)Nc2nnnn2C1c1cccc(Br)c1 (stereo not drawn) | -12.6% (inactive) | -7.01%
77 | O=C(Nc1ccc(Cl)cn1)Nc1cccs1 | 8.8% (inactive) | 18.2%
78 | O=C(CN1CCCCC1)Nc1ccccc1Cl | -11.8% (inactive) | 3.7%
79 | CC(C)(C)c1csc(NC2=NS(=O)(=O)c3ccccc32)n1 | -0.65% (inactive) | -32.5%
80 | CCNC(=S)NNC(=O)C1CCN(Cc2ccccc2)CC1 | 2.38% (inactive) | -10.7%
81 | COc1cccc(N2CCN(C(=O)Nc3ccc4c(c3)NC(=O)CO4)CC2)c1 | 43.7% (inactive) | 41.7%
82 | COCCNC(=S)N(Cc1cccnc1)Cc1ccc(OC)c(OC)c1 | 0.04% (inactive) | 0%
83 | CCCc1cc(-c2n[nH]c(=S)n2CC)c2ccccc2n1 | -17.6% (inactive) | -14.6%
84 | CCN1CCN(CCNC(=O)c2ccc(/C=C3/Sc4ccccc4N(Cc4cccc(C)c4)C3=O)cc2)CC1 | 83.7% (active) | 59.2%
